In PubChem BioAssay AID1159580 (chemical genetic matrix, 2015):
The campaign covered roughly 5,500 compounds. About 2,000 (36%) were called active. Inconclusive results (about 18%) are left out. Cut-off read from the data, not from the text of the source: active = normalized growth mostly below about 0.91 (no sharp cut-off); inconclusive = no clear call, values can overlap the other calls; inactive = mostly above about 0.92. The list shows a part of the results.

Test: chemical genetic growth profiling, strain panel (AID 1159580);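 note: tested at 20 µM; growth read once vehicle control cultures reached saturation at 30 °C; 1 = growth at the plate median or of vehicle wells; lower values mean less growth of the strain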
Conditions: growth OD

Measured: normalized growth

CN(C)C(=O)Nc1ccc(Cl)c(Cl)c1
inactive: S. cerevisiae deletion strains, locus YJR075W, strain HOC1, hits give low values 0.958 | S. cerevisiae deletion strains, locus YKL009W, strain mrt4, hits give low values 0.97 | S. cerevisiae deletion strains, locus YKL068W, hits give low values 1 | S. cerevisiae deletion strains, locus YKL085W, strain MDH1 (second series), hits give low values 1 | S. cerevisiae deletion strains, locus YKL085W, strain MDH1, hits give low values 1 | S. cerevisiae deletion strains, locus YKL160W, strain elf1, hits give low values 0.955 | S. cerevisiae deletion strains, locus YKL190W, strain CNB1, hits give low values 0.996 | S. cerevisiae deletion strains, locus YKR001C, strain vps1, hits give low values 0.984 | S. cerevisiae deletion strains, locus YKR026C, strain gcn3, hits give low values 0.993 | S. cerevisiae deletion strains, locus YKR091W, strain srl3, hits give low values 0.982 | S. cerevisiae deletion strains, locus YLL001W, strain dnm1, hits give low values 0.901 | S. cerevisiae deletion strains, locus YLL026W, hits give low values 0.991 | S. cerevisiae deletion strains, locus YLL041C, strain sdh2, hits give low values 0.994 | S. cerevisiae deletion strains, locus YLR027C, strain aat2, hits give low values 0.969 | S. cerevisiae deletion strains, locus YLR039C, strain RIC1, hits give low values 1.04 | S. cerevisiae deletion strains, locus YLR058C, strain SHM2, hits give low values 0.991 | S. cerevisiae deletion strains, locus YLR102C, strain apc9, hits give low values 1 | S. cerevisiae deletion strains, locus YLR113W, strain HOG1, hits give low values 0.909 | S. cerevisiae deletion strains, locus YLR221C, strain rsa3, hits give low values 0.963 | S. cerevisiae deletion strains, locus YLR258W, strain gsy2, hits give low values 0.984 | S. cerevisiae deletion strains, locus YLR262C, strain YPT6 (second series), hits give low values 0.996 | S. cerevisiae deletion strains, locus YLR262C, strain YPT6, hits give low values 1.01 | S. cerevisiae deletion strains, locus YLR268W, strain sec22, hits give low values 0.988 | S. cerevisiae deletion strains, locus YLR320W, strain mms22, hits give low values 0.98 | S. cerevisiae deletion strains, locus YLR330W, strain CHS5, hits give low values 0.994 | S. cerevisiae deletion strains, locus YLR342W, strain FKS1 (second series), hits give low values 0.983 | S. cerevisiae deletion strains, locus YLR342W, strain FKS1, hits give low values 0.985 | S. cerevisiae deletion strains, locus YLR357W, strain rsc2, hits give low values 0.969 | S. cerevisiae deletion strains, locus YLR370C, strain arc18, hits give low values 0.965 | S. cerevisiae deletion strains, locus YLR371W, strain rom2, hits give low values 1 | S. cerevisiae deletion strains, locus YLR384C, strain iki3, hits give low values 1.01 | S. cerevisiae deletion strains, locus YLR418C, strain cdc73, hits give low values 0.85 | S. cerevisiae deletion strains, locus YML016C, strain PPZ1, hits give low values 0.993 | S. cerevisiae deletion strains, locus YML032C, strain rad52, hits give low values 0.994 | S. cerevisiae deletion strains, locus YML120C, strain ndi1, hits give low values 0.985 | S. cerevisiae deletion strains, locus YML124C, strain tub3, hits give low values 1 | S. cerevisiae deletion strains, locus YMR058W, strain fet3, hits give low values 0.992 | S. cerevisiae deletion strains, locus YMR078C, strain ctf18, hits give low values 0.999 | S. cerevisiae deletion strains, locus YMR125W, strain sto1, hits give low values 1.04 | S. cerevisiae deletion strains, locus YMR129W, hits give low values 0.991 | S. cerevisiae deletion strains, locus YMR205C, strain PFK2, hits give low values 0.917 | S. cerevisiae deletion strains, locus YMR223W, strain ubp8, hits give low values 0.987 | S. cerevisiae deletion strains, locus YMR231W, strain pep5, hits give low values 1 | S. cerevisiae deletion strains, locus YMR263W, strain SAP30, hits give low values 0.956 | S. cerevisiae deletion strains, locus YMR307W, strain GAS1, hits give low values 0.812 | S. cerevisiae deletion strains, locus YNL067W, strain RPL9B, hits give low values 0.986 | S. cerevisiae deletion strains, locus YNL071W, strain lat1, hits give low values 0.982 | S. cerevisiae deletion strains, locus YNL128W, strain TEP1, hits give low values 0.993 | S. cerevisiae deletion strains, locus YNL153C, strain GIM3, hits give low values 0.996 | S. cerevisiae deletion strains, locus YNL183C, strain NPR1, hits give low values 0.939 | S. cerevisiae deletion strains, locus YNL209W, strain ssb2, hits give low values 0.972 | S. cerevisiae deletion strains, locus YNL233W, strain BNI4, hits give low values 0.97 | S. cerevisiae deletion strains, locus YNL248C, strain rpa49, hits give low values 1.02 | S. cerevisiae deletion strains, locus YNL250W, strain rad50, hits give low values 1.01 | S. cerevisiae deletion strains, locus YNL271C, strain bni1, hits give low values 1 | S. cerevisiae deletion strains, locus YNL298W, strain CLA4, hits give low values 0.998 | S. cerevisiae deletion strains, locus YNL307C, strain MCK1, hits give low values 0.935 | S. cerevisiae deletion strains, locus YNL322C, strain KRE1 (second series), hits give low values 0.969 | S. cerevisiae deletion strains, locus YNL322C, strain KRE1, hits give low values 1 | S. cerevisiae deletion strains, locus YNR049C, strain mso1, hits give low values 0.987 | S. cerevisiae deletion strains, locus YNR052C, strain pop2, hits give low values 1.03 | S. cerevisiae deletion strains, locus YOL006C, strain TOP1, hits give low values 0.862 | S. cerevisiae deletion strains, locus YOL012C, strain htz1 1.04 | S. cerevisiae deletion strains, locus YOL147C, strain pex11, hits give low values 1 | S. cerevisiae deletion strains, locus YOR001W, strain rrp6, hits give low values 1 | S. cerevisiae deletion strains, locus YOR061W, strain CKA2, hits give low values 1 | S. cerevisiae deletion strains, locus YOR069W, strain VPS5, hits give low values 1 | S. cerevisiae deletion strains, locus YOR070C, strain gyp1, hits give low values 0.997 | S. cerevisiae deletion strains, locus YOR080W, strain dia2, hits give low values 1.01 | S. cerevisiae deletion strains, locus YOR083W, strain WHI5, hits give low values 0.927 | S. cerevisiae deletion strains, locus YOR106W, strain vam3, hits give low values 0.919 | S. cerevisiae deletion strains, locus YOR136W, strain idh2, hits give low values 0.997 | S. cerevisiae deletion strains, locus YOR144C, strain elg1, hits give low values 1.01 | S. cerevisiae deletion strains, locus YOR184W, strain ser1, hits give low values 0.929 | S. cerevisiae deletion strains, locus YOR231W, strain MKK1, hits give low values 0.991 | S. cerevisiae deletion strains, locus YOR265W, strain rbl2, hits give low values 0.992 | S. cerevisiae deletion strains, locus YOR270C, strain vph1, hits give low values 0.925 | S. cerevisiae deletion strains, locus YOR290C, strain snf2, hits give low values 0.926 | S. cerevisiae deletion strains, locus YOR316C, strain cot1, hits give low values 1 | S. cerevisiae deletion strains, locus YPL051W, strain arl3, hits give low values 0.956 | S. cerevisiae deletion strains, locus YPL055C, strain LGE1, hits give low values 0.95 | S. cerevisiae deletion strains, locus YPL078C, strain atp4, hits give low values 0.988 | S. cerevisiae deletion strains, locus YPL106C, strain sse1, hits give low values 0.981 | S. cerevisiae deletion strains, locus YPL240C, strain hsp82, hits give low values 0.982 | S. cerevisiae deletion strains, locus YPL241C, strain CIN2, hits give low values 1 | S. cerevisiae deletion strains, locus YPL256C, strain CLN2, hits give low values 0.975 | S. cerevisiae deletion strains, locus YPR119W, strain clb2, hits give low values 0.996 | S. cerevisiae deletion strains, locus YPR141C, strain kar3, hits give low values 1 | S. cerevisiae deletion strains, locus YPR163C, strain tif3, hits give low values 1 | S. cerevisiae deletion strains, locus YPR167C, strain met16, hits give low values 0.999 | S. cerevisiae deletion strains, strain wtn01, hits give low values 0.994 | S. cerevisiae strains, strain wild type, hits give low values 0.995
